Shown are actives, neighbours in structure and some others; about 3.5% of the full set was active somewhere.
TEAD-YAP block = TEAD-YAP interaction inhibition, primary screen, TEAD-YAP interaction inhibitor project, luminescence, HEK-TIYL cells; TEAD-Gal4/YAP UAS-luciferase luminescence; inhibition, % at 9.12 µM; 640,000 compounds, 1.4% hits; in the data active means inhibition above about 32%;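 further: 0% = median of test compound wells and 100% = reference inhibitor wells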
GPR151 ag = activators of human GPR151, primary screen, cell-based, PathHunter beta-arrestin, luminescence; G-protein coupled receptor 151 (Homo sapiens), Q8TDV0; PathHunter beta-arrestin GPR151 cells; activation, % at 11.2 µM; 650,000 compounds, 1% hits; AID 1508602, 2020; in the data active means activation above about 4.9%;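 further: 0% = median of compound wells and 100% = cells with positive control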
FBW7 act = FBW7 E3 ligase activators, primary screen, biochemical, AlphaScreen, human; F-box/WD repeat-containing protein 7 (Homo sapiens), Q969H0; normalized activity (activation), % at 26.1 µM; AlphaScreen FBW7–phospho-cyclin E peptide binding, activator screen; 650,000 compounds, 0.13% hits; in the data active means normalized activity above about 1.9%;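 further: purified mutant Fbw7 with reduced substrate affinity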
MITF primary = MITF inhibitors, primary screen, biochemical, AlphaScreen, human | Microphthalmia-associated transcription factor (Homo sapiens), O75030 | inhibition, % at 2.6 µM | AID 1259374, 2018 | 650,000 compounds, 0.91% hits | AlphaScreen MITF homodimerization, bead proximity signal; in the data active means inhibition above about 50%;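 further: 0% = vehicle wells with protein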
GPR151 confirm = GPR151 activators, triplicate retest, confirmation, cell-based, PathHunter beta-arrestin, luminescence | shares compounds with GPR151 ag | GPR151 PathHunter beta-arrestin cells, 90 min; % of EA-reagent control over plate median | activation, % at 11.2 µM | 6,700 tested, under 10 active | AID 1508609, 2020;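 active means mean percent activation across replicates above the confirmation screen cutoff of 4.91%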
GPR119 counter = GPR119 activators in beta-arrestin cells, counter-screen for GPR151 activator project, cell-based, PathHunter beta-arrestin, luminescence, triplicate; shares compounds with GPR151 ag; 90 min; 0 = compound-well median, 100 = enzyme-acceptor control; activation, % at 11.2 µM; 6,700 compounds, 0.3% hits;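 active means mean percent activation in the counterscreen above 29.09%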;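 further: counterscreen on off-target GPR119 to flag nonselective hits from the GPR151 activator screen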
Target sequence (Q8TDV5 whole entry, looked up): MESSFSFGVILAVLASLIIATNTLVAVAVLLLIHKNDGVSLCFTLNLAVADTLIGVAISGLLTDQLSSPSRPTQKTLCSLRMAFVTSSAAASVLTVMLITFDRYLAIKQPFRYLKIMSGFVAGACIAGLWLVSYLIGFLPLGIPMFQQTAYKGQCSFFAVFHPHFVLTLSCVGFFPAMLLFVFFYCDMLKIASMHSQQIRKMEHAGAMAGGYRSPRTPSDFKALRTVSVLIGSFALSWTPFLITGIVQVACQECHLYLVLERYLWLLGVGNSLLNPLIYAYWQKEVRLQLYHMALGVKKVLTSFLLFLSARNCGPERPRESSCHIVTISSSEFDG
Numbers without * were called inactive; . = not tested or not shown.

SMILES	TEAD-YAP block	GPR151 ag	FBW7 act	MITF primary	GPR151 confirm	GPR119 counter
c1ccc(-n2cnc3c(Nc4ccc(N5CCOCC5)cc4)nc(Nc4ccc5ncccc5c4)nc32)cc1	3.6	0.8	-0.4	-1.0	.	.
CCC(CC)NC(=O)COC(=O)c1cc(OC)c(OC)cc1[N+](=O)[O-]	5.1	5.0*	-0.1	-5.9	0.0	2.5
OCCOCCNc1ncnc2ccc(I)cc12	8.0	5.4*	1.4	10.0	0.4	-3.6
CC(C(=O)N1c2ccccc2CC1C)N1CCN(c2ccccn2)CC1 (configuration not stated)	13.2	5.3*	0.5	14.3	0.4	-8.1
N#Cc1cc(-c2ccnc(Nc3ccc(-n4cnc(N5CCCC(O)C5)n4)cc3)n2)cc(N2CCOCC2)c1 (configuration not stated)	26.8	0.2	0.0	-5.5	.	.
COc1ccc(OCC(=O)NCCSc2ccccc2)cc1	-22.0	10.2*	0.0	0.7	0.1	7.4
CC(=O)NC(=S)Nc1ccc(S(=O)(=O)N(C)Cc2ccccc2)cc1	12.2	-0.8	-0.2	11.3	.	.
O=C(NCC1Cc2cc(Cl)cc(-c3ccc4[nH]ccc4c3)c2O1)c1cc[n+]([O-])cc1 (configuration not stated)	4.8	-0.5	0.8	-15.2	.	.
CC1CCN(c2c(NCc3ccc(C(=O)NCCc4ccccc4)cc3)c(=O)c2=O)CC1	-9.5	5.2*	-0.3	2.5	0.7	-8.5
COc1ccc(C(=O)Nc2cccc(C(=O)N3CCCC3)c2)cc1	-1.8	39.4*	0.2	9.6	1.6	6.5
Cc1cc(C)c(NC(=O)/C(C#N)=C\c2ccco2)c(C)c1	4.8	6.3*	0.1	-15.8	-0.7	-0.8
CC1(C)CC(NC(=O)COc2ccccc2)CC(C)(CNC(=O)COc2ccccc2)C1 (configuration not stated)	6.1	5.4*	0.1	8.9	-0.1	1.8
O=C(CCC1CCCCC1)Nc1nn[nH]n1	1.2	7.7*	-0.1	0.9	0.7	3.6
O=C(NCc1ccc(Cl)cc1Cl)Nc1ccccc1	-44.9	-1.3	1.3	13.8	.	.
O=C(CN1CCOCC1)Nc1ccc([N+](=O)[O-])cc1C(=O)Nc1ccccc1F	6.3	3.2	-0.1	4.0	.	.
Cc1cccc(-n2cnc3cc(C(=O)NCc4ccc5c(c4)OCO5)ccc32)c1	4.5	7.0*	0.0	14.9	-0.9	-6.6
COC(=O)C(C)N1C(=O)S/C(=C/C=C/c2ccco2)C1=O (configuration not stated)	-29.0	0.5	0.0	-10.7	.	.
CC(=O)Nc1nnc(COc2ccc(Br)cc2)s1	-18.4	7.9*	-0.2	12.2	-0.2	-5.7
O=C(NCc1cccs1)C1(c2ccccc2)CC1	2.1	8.6*	-0.1	5.3	0.0	3.2
CS(=O)(=O)N1CCN(c2ccc(NC(=O)COc3ccccc3Cl)cc2)CC1	7.0	-0.1	-0.2	-5.2	.	.
CS(=O)(=O)N1CCN(C(=S)NCc2ccc(Cl)cc2)CC1	5.6	6.8*	0.2	12.5	0.3	1.9
Cc1ccc(OC(=O)c2cc(Br)ccc2Cl)cc1C	-5.4	-0.1	0.1	-13.8	.	.
O=[N+]([O-])c1ccc(N2CCN(c3ccccc3)CC2)c2ncccc12	3.6	0.8	-0.2	2.7	.	.
Cc1ccc(COc2ccc3c4c(c(=O)oc3c2)CCCC4)cc1	-19.1	-0.6	0.1	10.2	.	.
CCOc1ccc(NC(=O)CCN2CCOCC2)cc1	-2.3	-1.2	-0.2	-5.2	.	.
COc1cc(NS(=O)(=O)c2ccc(NC(=O)c3ccc(C(C)=O)cc3)cc2)ncn1	-6.7	5.7*	-0.1	12.7	-0.5	-12.8
CCOC(=O)N1CCN(C(=O)CN(c2ccccc2Br)S(C)(=O)=O)CC1	2.4	7.6*	0.1	14.3	0.6	-5.5
